Test results from the supplement of paper PMC11732987, “Enantioselective OTUD7B fragment discovery through chemoproteomics screening and high-throughput optimisation” (Communications Chemistry, 2025).

Experiments:
Assay in all cases: log2 ratio of Biotin-Ahx-Ub-VS probe labelling (fragment/DMSO); higher = less target engagement (more negative = stronger competition), active = hit call of the paper (q ≤ 0.05, log2 ratio ≤ -1)
Conditions in all cases: compound concentration: 200 uM; treatment time: 3 h
[1] = compound: CC(C)CN(C1CC1)C(=O)CCl
Outline: (§1)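 HEK293T lysate, 495 µg per sample in Tris/CHAPS/IGEPAL buffer with protease inhibitors, was treated in triplicate with fragment at 200 µM or vehicle for 3 h and then with Biotin-Ahx-Ub-VS at 0.5 µM final for 1 h. Labelled DUBs were NeutrAvidin-enriched, digested with LysC and trypsin, and run by diaPASEF LC-MS/MS. Spectronaut label-free quantities were global-median-normalised, and values are average log2 fragment/vehicle ratios by unpaired t-test on proteins with ≥2 unique peptides.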

[2] = compound: CC(NC(=O)CCl)c1cccs1
Outline: as §1

[3] = compound: CC1CCCCC1NC(=O)CCl
Outline: as §1

[4] = compound: CC1CCCCN1C(=O)CCl
Outline: as §1

[5] = compound: CC1CN(CC(C)O1)C(=O)CCl
Outline: as §1

[6] = compound: CN(C1CCCCC1)C(=O)CCl
Outline: as §1

[7] = compound: Cc1cc(NC(=O)CCl)no1
Outline: as §1

[8] = compound: Cc1cccc(NC(=O)CCl)c1
Outline: as §1

[9] = compound: Cc1nc(NC(=O)CCl)sc1C
Outline: as §1

[10] = compound: Cc1nnc(NC(=O)CCl)s1
Outline: as §1

[11] = compound: Cl.Cc1ncsc1CNC(=O)CCl
Outline: as §1

[12] = compound: ClCC(=O)N1CCCCCCC1
Outline: as §1

[13] = compound: ClCC(=O)NC1(CCCC1)C#N
Outline: as §1

[14] = compound: ClCC(=O)NCC1CCC1
Outline: as §1

[15] = compound: ClCC(=O)NCC1CCCO1
Outline: as §1

[16] = compound: ClCC(=O)NCc1ccco1
Outline: as §1

[17] = compound: ClCC(=O)Nc1cccc(Cl)c1
Outline: as §1

Measured: log2 ratio of Biotin-Ahx-Ub-VS probe labelling

USP7 (UniProt Q93009)
inactive: [1] -0.278 | [2] -0.0253 | [3] -0.0899 | [4] -0.604 | [5] -0.322 | [6] -0.42 | [7] -0.32 | [8] -0.48 | [9] -0.237 | [10] -0.376 | [11] 0.00818 | [12] -0.609 | [13] -0.186 | [14] -0.0702 | [15] -0.207 | [16] -0.0794 | [17] -0.98

USP15 (UniProt Q9Y4E8)
Chain of UniProt Q9Y4E8 (Q9Y4E8 whole entry): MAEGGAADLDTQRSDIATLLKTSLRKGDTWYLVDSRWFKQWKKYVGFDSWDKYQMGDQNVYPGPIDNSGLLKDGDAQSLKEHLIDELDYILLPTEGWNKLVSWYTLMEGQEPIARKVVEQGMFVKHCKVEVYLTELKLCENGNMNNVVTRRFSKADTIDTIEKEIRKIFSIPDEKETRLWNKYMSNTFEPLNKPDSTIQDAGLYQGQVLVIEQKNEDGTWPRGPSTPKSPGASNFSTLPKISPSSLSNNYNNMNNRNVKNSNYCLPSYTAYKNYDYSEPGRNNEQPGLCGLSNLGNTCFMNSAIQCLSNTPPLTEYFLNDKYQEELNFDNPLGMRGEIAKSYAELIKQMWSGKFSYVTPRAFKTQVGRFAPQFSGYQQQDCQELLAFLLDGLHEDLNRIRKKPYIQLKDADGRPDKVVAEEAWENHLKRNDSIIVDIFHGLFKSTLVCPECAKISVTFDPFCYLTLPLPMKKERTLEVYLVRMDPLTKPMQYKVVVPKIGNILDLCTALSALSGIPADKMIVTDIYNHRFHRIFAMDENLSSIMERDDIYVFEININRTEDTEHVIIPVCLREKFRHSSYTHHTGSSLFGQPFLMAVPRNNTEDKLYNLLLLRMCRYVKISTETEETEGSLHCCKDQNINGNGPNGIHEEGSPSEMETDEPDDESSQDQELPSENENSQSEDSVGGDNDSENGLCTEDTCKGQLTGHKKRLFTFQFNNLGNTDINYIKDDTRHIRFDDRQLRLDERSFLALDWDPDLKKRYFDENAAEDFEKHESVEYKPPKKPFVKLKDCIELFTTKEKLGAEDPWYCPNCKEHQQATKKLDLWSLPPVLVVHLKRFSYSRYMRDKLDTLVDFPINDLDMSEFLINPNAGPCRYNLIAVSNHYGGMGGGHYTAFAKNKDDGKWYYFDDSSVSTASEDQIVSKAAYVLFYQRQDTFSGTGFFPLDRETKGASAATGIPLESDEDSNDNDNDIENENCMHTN
inactive: [1] -0.00677 | [2] 0.017 | [3] -0.0215 | [4] -0.269 | [5] -0.339 | [6] -0.338 | [7] -0.104 | [8] -0.325 | [9] -0.245 | [10] -0.374 | [11] -0.116 | [12] -0.163 | [13] -0.364 | [14] -0.255 | [15] 0.0921 | [16] -0.327 | [17] -0.77

BAP1 (UniProt Q92560)
inactive: [1] 0.0148 | [4] -0.422 | [5] -0.661 | [6] -0.252 | [12] -0.0644 | [15] -0.549
active: [2] -2.33 | [3] -1.53 | [7] -2.59 | [8] -1.83 | [9] -1.05 | [10] -1.34 | [11] -2.85 | [13] -3.06 | [14] -1.81 | [16] -1.81 | [17] -2.97

USP10 (UniProt Q14694)
Chain of UniProt Q14694 (Q14694 whole entry): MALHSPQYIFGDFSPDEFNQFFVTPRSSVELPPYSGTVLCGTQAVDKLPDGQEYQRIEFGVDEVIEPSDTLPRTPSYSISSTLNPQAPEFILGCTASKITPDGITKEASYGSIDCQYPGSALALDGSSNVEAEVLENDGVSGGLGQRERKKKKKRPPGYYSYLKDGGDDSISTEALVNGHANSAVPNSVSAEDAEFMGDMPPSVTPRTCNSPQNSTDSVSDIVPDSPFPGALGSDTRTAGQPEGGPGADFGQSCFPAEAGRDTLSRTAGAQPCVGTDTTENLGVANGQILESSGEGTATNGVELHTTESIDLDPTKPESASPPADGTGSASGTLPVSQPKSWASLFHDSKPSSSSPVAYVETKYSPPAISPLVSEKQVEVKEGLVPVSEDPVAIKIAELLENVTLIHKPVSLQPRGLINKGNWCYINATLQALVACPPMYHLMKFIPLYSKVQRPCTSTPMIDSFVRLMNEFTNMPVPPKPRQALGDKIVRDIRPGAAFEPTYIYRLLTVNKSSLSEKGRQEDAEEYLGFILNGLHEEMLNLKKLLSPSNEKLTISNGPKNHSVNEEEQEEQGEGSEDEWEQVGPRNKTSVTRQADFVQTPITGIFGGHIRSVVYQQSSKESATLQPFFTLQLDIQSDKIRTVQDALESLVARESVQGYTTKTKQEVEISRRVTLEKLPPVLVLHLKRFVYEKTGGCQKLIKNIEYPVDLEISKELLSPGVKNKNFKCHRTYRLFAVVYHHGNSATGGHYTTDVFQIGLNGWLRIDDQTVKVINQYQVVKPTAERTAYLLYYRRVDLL
inactive: [1] -0.156 | [2] -0.0602 | [3] -0.0935 | [4] -0.0758 | [5] -0.166 | [6] -0.0336 | [7] -0.0298 | [8] -0.165 | [9] -0.0878 | [10] -0.256 | [11] -0.128 | [12] -0.22 | [13] 0.0316 | [14] -0.0499 | [15] -0.115 | [16] -0.0176 | [17] -0.249

USP28 (UniProt Q96RU2)
Chain of UniProt Q96RU2 (Q96RU2 whole entry): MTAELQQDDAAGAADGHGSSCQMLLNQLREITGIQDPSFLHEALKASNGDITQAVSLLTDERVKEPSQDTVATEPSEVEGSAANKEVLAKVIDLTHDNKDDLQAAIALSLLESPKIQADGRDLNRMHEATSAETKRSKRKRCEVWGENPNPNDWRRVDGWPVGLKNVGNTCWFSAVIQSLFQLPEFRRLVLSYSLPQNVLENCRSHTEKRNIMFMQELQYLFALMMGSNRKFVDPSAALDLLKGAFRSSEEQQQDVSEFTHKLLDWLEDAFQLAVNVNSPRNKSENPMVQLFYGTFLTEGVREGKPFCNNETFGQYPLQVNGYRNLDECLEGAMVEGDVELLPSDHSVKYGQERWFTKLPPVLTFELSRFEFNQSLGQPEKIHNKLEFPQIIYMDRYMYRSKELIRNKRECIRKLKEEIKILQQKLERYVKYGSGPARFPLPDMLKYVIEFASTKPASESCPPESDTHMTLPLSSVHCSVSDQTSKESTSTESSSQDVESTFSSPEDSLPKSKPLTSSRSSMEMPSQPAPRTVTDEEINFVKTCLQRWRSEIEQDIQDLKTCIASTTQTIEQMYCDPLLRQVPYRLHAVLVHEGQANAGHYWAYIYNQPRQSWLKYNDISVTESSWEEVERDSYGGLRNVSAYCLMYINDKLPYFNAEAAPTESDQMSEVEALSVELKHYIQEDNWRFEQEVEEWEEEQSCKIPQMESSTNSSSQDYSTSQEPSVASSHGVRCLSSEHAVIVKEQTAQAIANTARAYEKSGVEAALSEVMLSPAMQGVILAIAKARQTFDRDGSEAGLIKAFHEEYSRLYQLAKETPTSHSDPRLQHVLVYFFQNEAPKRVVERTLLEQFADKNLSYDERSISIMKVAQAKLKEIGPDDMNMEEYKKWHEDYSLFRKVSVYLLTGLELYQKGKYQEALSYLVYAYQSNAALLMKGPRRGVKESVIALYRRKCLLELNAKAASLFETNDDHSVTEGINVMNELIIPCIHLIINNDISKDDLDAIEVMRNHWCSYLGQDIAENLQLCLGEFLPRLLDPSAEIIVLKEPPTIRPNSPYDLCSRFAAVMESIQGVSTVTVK
inactive: [1] -0.207 | [2] -0.568 | [3] -0.669 | [4] -0.421 | [5] -0.575 | [6] -0.419 | [7] -0.987 | [8] -0.664 | [9] -0.857 | [10] -0.957 | [11] -0.256 | [12] -0.28 | [13] -0.611 | [14] -0.427 | [15] -0.11 | [16] -0.47
active: [17] -1.44

USP14 (UniProt P54578)
Chain of UniProt P54578 (P54578 whole entry): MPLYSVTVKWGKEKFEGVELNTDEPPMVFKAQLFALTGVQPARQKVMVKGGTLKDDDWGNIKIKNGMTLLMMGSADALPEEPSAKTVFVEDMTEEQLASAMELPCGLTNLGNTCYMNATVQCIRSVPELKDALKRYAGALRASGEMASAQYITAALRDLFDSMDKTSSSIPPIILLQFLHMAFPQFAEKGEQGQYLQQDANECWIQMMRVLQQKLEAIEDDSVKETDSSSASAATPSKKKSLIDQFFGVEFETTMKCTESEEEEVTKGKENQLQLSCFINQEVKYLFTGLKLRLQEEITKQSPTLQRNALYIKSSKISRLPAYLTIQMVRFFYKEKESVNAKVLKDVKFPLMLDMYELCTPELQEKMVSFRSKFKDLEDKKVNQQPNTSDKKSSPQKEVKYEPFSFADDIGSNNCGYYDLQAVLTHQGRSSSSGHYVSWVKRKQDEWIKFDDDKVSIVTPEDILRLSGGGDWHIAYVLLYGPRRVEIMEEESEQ
inactive: [1] -0.0633 | [2] 0.0378 | [3] -0.306 | [4] -0.639 | [5] -0.518 | [6] -0.00359 | [7] -0.188 | [8] -0.184 | [9] 0.051 | [10] -0.437 | [11] -0.178 | [12] -0.0389 | [13] -0.0892 | [14] 0.0427 | [15] 0.00941 | [16] -0.0561 | [17] -0.675

UCHL5 (UniProt Q9Y5K5)
Chain of UniProt Q9Y5K5 (Q9Y5K5 whole entry): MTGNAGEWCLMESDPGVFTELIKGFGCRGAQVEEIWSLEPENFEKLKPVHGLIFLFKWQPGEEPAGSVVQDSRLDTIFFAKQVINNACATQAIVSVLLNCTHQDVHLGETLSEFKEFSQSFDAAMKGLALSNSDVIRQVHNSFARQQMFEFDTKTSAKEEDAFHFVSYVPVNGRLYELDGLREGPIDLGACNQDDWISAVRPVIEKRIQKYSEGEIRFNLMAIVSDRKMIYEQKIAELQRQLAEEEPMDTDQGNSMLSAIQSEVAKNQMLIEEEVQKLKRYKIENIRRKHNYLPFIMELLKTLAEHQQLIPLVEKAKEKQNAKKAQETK
inactive: [1] -0.0257 | [2] -0.148 | [3] -0.168 | [4] -0.283 | [5] -0.314 | [6] -0.249 | [7] 0.0718 | [8] -0.0463 | [9] -0.292 | [10] -0.0414 | [11] -0.0581 | [12] -0.0659 | [13] -0.42 | [14] -0.292 | [15] -0.0635 | [16] -0.29
active: [17] -1.02

EIF3H (UniProt O15372)
Chain of UniProt O15372 (O15372 whole entry): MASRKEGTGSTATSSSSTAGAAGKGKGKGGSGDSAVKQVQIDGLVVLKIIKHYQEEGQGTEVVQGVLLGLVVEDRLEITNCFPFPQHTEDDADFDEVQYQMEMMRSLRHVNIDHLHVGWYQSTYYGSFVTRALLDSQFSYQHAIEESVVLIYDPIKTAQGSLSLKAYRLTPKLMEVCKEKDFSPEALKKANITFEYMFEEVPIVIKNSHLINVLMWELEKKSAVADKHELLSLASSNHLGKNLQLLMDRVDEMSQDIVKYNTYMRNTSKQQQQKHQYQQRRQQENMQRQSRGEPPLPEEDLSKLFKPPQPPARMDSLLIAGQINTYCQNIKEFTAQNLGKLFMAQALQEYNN
inactive: [1] -0.185 | [2] 0.239 | [3] -0.385 | [4] -0.0794 | [5] -0.144 | [6] 0.0605 | [7] 0.0219 | [8] 0.0847 | [9] 0.0871 | [10] 0.0591 | [11] 0.337 | [12] 0.342 | [13] -0.198 | [14] -0.00227 | [15] 0.038 | [16] 0.206 | [17] 0.176

ALG13 (UniProt Q9NP73)
inactive: [1] 0.0397 | [2] -0.0404 | [3] -1.07 | [4] 0.242 | [5] 0.125 | [6] -0.757 | [7] -0.0979 | [8] 0.249 | [9] 0.182 | [10] -0.152 | [11] -0.305 | [12] -0.0228 | [13] 0.017 | [14] 0.00528 | [15] 0.149 | [16] -0.6 | [17] 0.292

YOD1 (UniProt Q5VVQ6)
Chain of UniProt Q5VVQ6 (Q5VVQ6 whole entry): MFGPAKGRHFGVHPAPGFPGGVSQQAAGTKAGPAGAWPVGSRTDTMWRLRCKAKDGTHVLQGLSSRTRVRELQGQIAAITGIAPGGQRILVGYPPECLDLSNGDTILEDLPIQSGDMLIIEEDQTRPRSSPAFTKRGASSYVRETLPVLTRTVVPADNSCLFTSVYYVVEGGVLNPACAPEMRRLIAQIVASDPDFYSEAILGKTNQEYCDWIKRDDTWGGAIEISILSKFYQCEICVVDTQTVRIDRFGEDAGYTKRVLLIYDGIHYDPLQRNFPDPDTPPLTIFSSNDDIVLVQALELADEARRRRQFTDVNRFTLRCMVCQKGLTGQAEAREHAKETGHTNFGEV
inactive: [1] 0.253 | [2] 0.0444 | [3] 0.0365 | [4] -0.412 | [5] -0.152 | [6] 0.18 | [7] -0.323 | [8] -0.308 | [9] 0.241 | [10] -0.155 | [11] -0.266 | [12] 0.106 | [13] 0.0345 | [14] 0.0106 | [15] 0.189 | [16] 0.0867 | [17] -0.836

USP47 (UniProt Q96K76)
inactive: [1] -0.233 | [2] -0.0445 | [3] 0.00775 | [4] -0.363 | [5] 0.145 | [6] -0.299 | [7] -0.276 | [8] -0.708 | [9] -0.108 | [10] -0.366 | [11] 0.0602 | [12] -0.137 | [13] 0.0163 | [14] -0.243 | [15] -0.458 | [16] -0.679 | [17] -0.241

OTUD6B (UniProt Q8N6M0)
Chain of UniProt Q8N6M0 (Q8N6M0 whole entry): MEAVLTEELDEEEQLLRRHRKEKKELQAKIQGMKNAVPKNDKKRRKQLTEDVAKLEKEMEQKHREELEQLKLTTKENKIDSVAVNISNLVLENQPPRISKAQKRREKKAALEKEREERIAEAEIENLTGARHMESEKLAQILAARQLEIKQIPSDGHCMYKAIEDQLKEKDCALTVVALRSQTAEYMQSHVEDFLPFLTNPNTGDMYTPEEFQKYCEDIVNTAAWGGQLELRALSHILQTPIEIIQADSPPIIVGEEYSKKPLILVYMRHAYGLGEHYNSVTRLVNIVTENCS
active: [17] -1.19
inactive: [1] 0.0114 | [2] -0.285 | [3] 0.0184 | [4] -0.269 | [5] -0.538 | [6] -0.0327 | [7] -0.167 | [8] -0.274 | [9] -0.338 | [10] -0.283 | [11] -0.0694 | [12] -0.286 | [13] -0.29 | [14] -0.356 | [15] 0.00691 | [16] -0.225
